Measurements from the supplement of paper PMC6411743.
± gives the standard deviation of the averaged measurements. The full data set covers some 5,400 targets. This sample favours those with the largest changes.

Compound: Nc1nc2c(ncn2[C@@H]2O[C@H](COP(=O)(O)OP(=O)(O)OP(=O)(O)O)[C@@H](O)[C@H]2O)c(=O)[nH]1 [guanosine triphosphate]
Experiment: NP40-soluble protein abundance relative to vehicle (solubility fold change) (ratio); higher = more soluble protein in presence of GTP
Description: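 Solubility proteome profiling in Jurkat crude lysate. Lysate was treated with Mg-GTP (0.1-10 mM) for 10 min at room temperature and 3 min at 37 °C, then solubilised with 0.8% NP40 and benzonase, followed by ultracentrifugation. Proteins were quantified by TMT10 LC-MS/MS; the value is the NP40-soluble abundance relative to the NP40-processed vehicle, from 3 independent experiments.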

Sequence of UniProt Q14141 (Q14141 whole entry, one chain of several): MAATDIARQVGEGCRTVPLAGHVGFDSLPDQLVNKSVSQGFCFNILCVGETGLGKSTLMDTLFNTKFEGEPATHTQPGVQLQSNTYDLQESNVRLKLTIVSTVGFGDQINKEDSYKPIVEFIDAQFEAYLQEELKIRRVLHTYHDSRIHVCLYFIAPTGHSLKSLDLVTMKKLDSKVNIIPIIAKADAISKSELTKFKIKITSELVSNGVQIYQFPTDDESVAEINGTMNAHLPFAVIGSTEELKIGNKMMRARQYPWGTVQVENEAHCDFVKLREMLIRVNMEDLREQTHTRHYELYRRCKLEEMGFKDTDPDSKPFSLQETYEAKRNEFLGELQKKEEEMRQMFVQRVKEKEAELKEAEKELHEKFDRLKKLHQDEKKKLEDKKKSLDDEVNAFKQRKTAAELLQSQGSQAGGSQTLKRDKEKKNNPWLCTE
Sequence of UniProt Q96B45 (Q96B45 whole entry, looked up, one chain of several): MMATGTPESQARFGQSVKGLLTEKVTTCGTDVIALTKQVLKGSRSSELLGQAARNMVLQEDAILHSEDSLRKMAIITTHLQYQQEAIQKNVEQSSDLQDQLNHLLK
Sequence of UniProt Q9Y262 (Q9Y262 whole entry, one chain of several): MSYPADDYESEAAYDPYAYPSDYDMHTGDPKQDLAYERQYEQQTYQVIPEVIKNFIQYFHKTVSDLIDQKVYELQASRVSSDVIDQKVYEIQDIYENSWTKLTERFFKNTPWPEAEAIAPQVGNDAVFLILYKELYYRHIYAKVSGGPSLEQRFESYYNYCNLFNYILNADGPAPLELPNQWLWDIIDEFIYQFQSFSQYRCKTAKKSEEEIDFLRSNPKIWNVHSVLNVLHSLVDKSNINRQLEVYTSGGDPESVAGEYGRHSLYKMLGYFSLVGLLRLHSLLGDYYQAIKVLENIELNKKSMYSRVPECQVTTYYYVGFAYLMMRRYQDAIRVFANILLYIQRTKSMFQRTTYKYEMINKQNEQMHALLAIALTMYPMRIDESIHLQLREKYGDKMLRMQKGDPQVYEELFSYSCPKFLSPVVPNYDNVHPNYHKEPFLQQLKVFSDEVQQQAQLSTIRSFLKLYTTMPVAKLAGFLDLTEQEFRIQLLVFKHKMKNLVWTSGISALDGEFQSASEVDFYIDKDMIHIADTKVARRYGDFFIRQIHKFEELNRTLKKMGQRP
Sequence of UniProt P11802 (P11802 whole entry, one chain of several): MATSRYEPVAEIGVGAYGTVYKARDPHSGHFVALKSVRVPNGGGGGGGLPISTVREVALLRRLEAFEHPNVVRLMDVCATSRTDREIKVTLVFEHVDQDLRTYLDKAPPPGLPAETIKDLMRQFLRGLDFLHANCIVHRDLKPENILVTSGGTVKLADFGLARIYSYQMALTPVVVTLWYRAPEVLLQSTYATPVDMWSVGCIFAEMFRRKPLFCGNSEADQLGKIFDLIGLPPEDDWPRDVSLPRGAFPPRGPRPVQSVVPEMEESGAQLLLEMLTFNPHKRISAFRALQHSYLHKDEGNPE
Sequence of UniProt Q03154 (Q03154 whole entry, looked up, other chains not shown): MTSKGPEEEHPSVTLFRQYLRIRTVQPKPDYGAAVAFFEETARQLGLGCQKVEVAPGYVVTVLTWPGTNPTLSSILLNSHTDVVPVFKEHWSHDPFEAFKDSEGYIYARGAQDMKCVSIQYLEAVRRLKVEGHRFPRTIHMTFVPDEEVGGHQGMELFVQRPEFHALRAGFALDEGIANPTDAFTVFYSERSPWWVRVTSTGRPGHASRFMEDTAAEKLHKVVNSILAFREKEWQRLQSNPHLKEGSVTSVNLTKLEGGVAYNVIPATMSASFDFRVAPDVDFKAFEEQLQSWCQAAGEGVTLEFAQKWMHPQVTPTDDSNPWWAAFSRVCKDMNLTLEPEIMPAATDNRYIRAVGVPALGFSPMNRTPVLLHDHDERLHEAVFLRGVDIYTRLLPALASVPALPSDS

Target	NP40-soluble protein abundance (concentration: 0.1mM)	NP40-soluble protein abundance (concentration: 0.5mM)	NP40-soluble protein abundance (concentration: 1mM)	NP40-soluble protein abundance (concentration: 2mM)	NP40-soluble protein abundance (concentration: 4mM)	NP40-soluble protein abundance (concentration: 6mM)	NP40-soluble protein abundance (concentration: 8mM)	NP40-soluble protein abundance (concentration: 10mM)
F8VTV8|F8VWX7|F8VYH9|P11802 (UniProt P11802)	0.977 ± 0.13	1.06 ± 0.048	0.999 ± 0.041	1.05 ± 0.071	1.06 ± 0.056	1.02 ± 0.049	0.995 ± 0.04	0.973 ± 0.015
B0QY89|Q9Y262|Q9Y262-2 (UniProt Q9Y262)	1.08 ± 0.062	1.09 ± 0.09	1.06 ± 0.1	1.17 ± 0.19	1.33 ± 0.28	1.47 ± 0.34	1.57 ± 0.29	1.75 ± 0.35
A0A0B4J1R7|Q96B45 (UniProt Q96B45)	0.918 ± 0.15	0.977 ± 0.18	1.02 ± 0.17	1.09 ± 0.11	1.09 ± 0.24	1 ± 0.19	1.02 ± 0.12	1.06 ± 0.18
C9JMV9|Q03154|Q03154-4 (UniProt Q03154+C9JMV9)	1.03 ± 0.012	1.03 ± 0.011	0.97 ± 0.078	0.924 ± 0.036	0.954 ± 0.019	0.933 ± 0.031	0.94 ± 0.05	0.956 ± 0.12
B1AMS2|Q14141|Q14141-2|Q14141-4 (UniProt Q14141)	1.03 ± 0.053	0.998 ± 0.011	0.968 ± 0.062	0.9155 ± 0.0055	0.941 ± 0.054	0.921 ± 0.016	0.941 ± 0.1	0.857 ± 0.013
